# Measurements taken from PubChem BioAssay AID1259415 (National Center for Advancing Translational Sciences (NCATS), 2018).
# Where “and” joins values, the source holds several entries; their conditions need not be identical. Equal entries are not always repeated. Among all 410,000 compounds or so, about 18,000 (4.4%) were called active. About 7% were inconclusive and are not listed. Cut-off read from the data, not from the text of the source: active = activity change below about -60%; inconclusive = no clear call, values can overlap the other calls; inactive = above about -39%. Only a selection was taken, and actives are over-represented in it overall. Some structures have more than one record in an assay (separate samples or runs), and their calls can disagree.
# Assay: qHTS Assay for inhibitors of the human cytomegalovirus (HCMV)
# Settings: HFF cells, HCMV-luciferase reporter, 72 h; at 57.5 µM; stronger effect = lower value
# Summary of the method: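 Inhibition of viral replication was scored as loss of reporter luminescence in HFFs infected with HCMV-luciferase (MOI 1 PFU/cell) for 72 h; compounds tested at 2 doses, normalized to buffer and Salinomycin controls.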
# % is set by controls: 0 for no effect and ±100 for the full control effect.
row,SMILES,"activity change, negative = inhibition"
1,Cc1ccc(Nc2c(-c3ccc(N(C)C)cc3)nc3nc[nH]n23)cc1,-7.65% (inactive)
2,COc1ccc(C(=O)COC(=O)C(O)c2ccccc2)c(OC)c1 (stereo unspecified),-26% (inactive)
3,CC(C)(C)c1ccc(C(=O)N2CCC(c3nc(-c4ccc(S(=O)(=O)N5CCCC5)cc4)no3)CC2)cc1,-35.7% (inactive)
4,CC(=O)Nc1ccc(S(=O)(=O)N(C)CC(=O)NCCC2=CCCCC2)cc1,-7.2% (inactive)
5,CCOC(=O)c1nnn(-c2nonc2-n2cccc2)c1CN1CCOCC1,-19.5% (inactive)
6,O=C(N/N=C/c1ccc(Cl)c(Cl)c1)c1ccc2nc[nH]c2c1,-65.6% (active)
7,O=C(c1c(F)cccc1F)N1CCN(c2ncc(Br)cn2)CC1,2.5% (inactive)
8,Cc1ccnc(SCC(=O)Nc2cccc(S(=O)(=O)N3CCOCC3)c2)n1,-25.4% (inactive)
9,O=C(Nc1ccc2nc(SCC(=O)N3CCc4ccccc43)sc2c1)c1ccccc1F,26.3% (inactive)
10,CC(C)(CSc1nncn1/N=C/c1ccco1)NS(=O)(=O)c1ccc(Cl)cc1,-28.3% (inactive)
11,CN(CCc1cnn(C)c1)Cc1cn(C)nc1-c1ccccc1F,5.69% (inactive)
12,Cc1oc2ccc(O)c(CN3CCCCC3)c2c1C(=O)Nc1cccc(C(F)(F)F)c1,-76.5% (active)
13,OC[C@@H]1CN(Cc2ccc(-c3ccccc3)cc2)C[C@H](n2cnc3c(NC4CCCC4)ncnc32)O1,-84.2% (active)
14,O=C(NNC1=NCCC1)c1cccc(S(=O)(=O)N2CCCCC2)c1,-11.4% (inactive)
15,COc1ccccc1CNC(=O)c1ccc(NC(=O)N2CC(C)Sc3ccccc32)cc1 (stereo unspecified),-6.59% (inactive)
16,CCCCc1nn2c(=O)cc(COC(=O)c3ccccc3NC(=O)C(C)(C)C)nc2s1,-7.43% (inactive)
17,COc1ccc(CCNCc2c(C(=O)O)c(C)n(Cc3cccc(C)c3)c2C)cc1OC,-1.54% (inactive)
18,Cc1ccc(-n2nc3c(=O)n(C(C)C(=O)NCc4ccc5c(c4)OCO5)nc(C)c3c2C)cc1 (stereo unspecified),-83.4% (active)
19,Cc1oc2ccc(O)c(CN3CCOCC3)c2c1C(=O)Nc1cccc(Cl)c1C,0.476% (inactive)
20,COC(=O)Cc1nnn2c1[C@H](C)[C@H](c1ccccc1[N+](=O)[O-])OCC2,-4.47% (inactive)
21,COc1ccc(S(=O)(=O)NCc2cccn2Cc2cccc(C)c2)cc1,-4.02% (inactive)
22,COc1ccc(C(=O)CSc2c(C(C)C)cnc3c2c(=O)n(C)c(=O)n3C)cc1,8.98% (inactive)

row,SMILES,"activity change, negative = inhibition"
1,O=C(NCC(F)(F)F)c1ccc(S(=O)(=O)NCCc2ccc3c(c2)OCCO3)cc1,-6.01% (inactive)
2,CCOC(=O)c1c(SCC(=O)Nc2cccc(C)c2C)nc(=O)[nH]c1C,-0.768% (inactive)
3,Cc1ccc2nc(COc3cccc(NC(=O)c4ccccc4Cl)c3)cc(=O)n2c1,0.182% (inactive)
4,CCOc1ccc(CCNC(=O)C2CCN(c3ccc(N4CCOCC4)nn3)CC2)cc1OCC,2.74% (inactive)
5,Cc1cc(C)cc(NC(=O)Cn2c(=O)c3ccccc3n3nncc23)c1,2.01% (inactive)
6,CCN(CCCCOC(=O)c1ccc(OC)c(OC)c1)C(C)Cc1ccc(OC)cc1 (stereo unspecified),-37% (inactive)
7,CC(C)OC(=O)c1ccc(COc2ccc3ccc(=O)oc3c2)o1,-15.4% (inactive)
8,COc1ccc(C(=O)NCC(=O)N/N=C/c2ccc([N+](=O)[O-])s2)cc1OC,-92.4% (active)
9,CC1(C)CN(CCc2ccccc2)C(=O)[C@H]1CC(=O)Nc1ccc(Br)cc1,8.25% (inactive)
10,CCOC(=O)c1c(NC(=O)CSc2cn(CCNC(=O)c3cccc(C(F)(F)F)c3)c3ccccc23)sc2c1CCC2,-7.22% (inactive)
11,CC(=O)c1c(C)oc2ccc(NS(=O)(=O)c3ccccc3)cc12,-24.7% (inactive)
12,CC(=NCc1ccc2c(c1)OCO2)C1=C(O)c2ccccc2C1=O,14.5% (inactive)
13,CC(C)(C)c1ccc(S(=O)(=O)N2CCN(C(=O)c3cc(-c4ccc(Br)cc4)n[nH]3)CC2)cc1,0% (inactive)
14,O=C(c1cccc(C(=O)N2CCN(c3ccc(F)cc3)CC2)c1)N1CCN(c2ccc(F)cc2)CC1,-88.8% (active)
15,CSc1nnc(NC(=O)c2nc(S(=O)(=O)Cc3ccc(C)cc3)ncc2Cl)s1,-102% (active)
16,CCOc1ccccc1NC(=O)Cn1nnc(C(=O)NCc2cccs2)c1N,-78.3% (active)
17,COc1ccc(CN2CCOC2=O)cc1OC,-13.1% (inactive)
18,Cc1ccc(-c2cnc(C3CC3)o2)cc1S(=O)(=O)Nc1cccc(C)c1C,-35% (inactive)
19,COC(=O)c1ccccc1NC(=O)c1cncc(Br)c1,-30.4% (inactive)
20,C#CCOc1ccccc1/C=C1/C(=O)ON=C1C,52.7% (inactive)
21,COC(=O)c1cc(NC(=O)CCc2c(C)nc3c4c(C)cc(C)nc4nn3c2C)cc(C(=O)OC)c1,8.7% (inactive)
22,CCOc1ccc(NC(=O)Cn2c(=O)n(CCCC(=O)NCc3ccc4c(c3)OCO4)c(=O)c3ccccc32)cc1,22.9% (inactive)

row,SMILES,"activity change, negative = inhibition"
1,COc1ccc(C2(CNC(=O)Cc3ccc(OC)c(OC)c3)CCCC2)cc1,-33.6% (inactive)
2,Cc1ccc(Nc2nc3ccccc3nc2-n2nc(C)cc2C)c(Cl)c1,2.84% (inactive)
3,Cc1ccc(-c2cc(-c3coc4ccccc4c3=O)c3c(n2)-c2cc(Cl)ccc2OC3)cc1,21.6% (inactive)
4,CC(=O)c1ccc(NC(=O)c2sc3nc4n(c(=O)c3c2C)CCCCC4)cc1,23.1% (inactive)
5,Cc1nn(-c2ccccc2)c(C)c1NC(=O)COC(=O)Cc1ccccc1,-13% (inactive)
6,Cc1ccc(CN(C(=O)c2ccccc2[N+](=O)[O-])c2ccccn2)cc1,3.28% (inactive)
7,CCn1c(CSCc2c(Cl)cccc2Cl)n[nH]c1=S,-67.6% (active)
8,COc1ccc(-n2c(SCC(=O)Nc3ccc(Cl)c(C)c3)nc3n[nH]c(C)c3c2=N)cc1,0% (inactive)
9,O=S(=O)(c1ccc(Cl)s1)N1CCC2(CC1)OCCO2,-18.3% (inactive)
10,CC(=O)N1CCCc2cc(S(=O)(=O)N3CCC(C(=O)NC4CCCCC4)CC3)ccc21,6.82% (inactive)
11,O=C(COC(=O)c1ncc(Cl)c(Cl)c1Cl)NCc1ccccc1,11.2% (inactive)
12,CCOc1ccc2[nH]c3nc(SCC(=O)NC4CCCC4)nnc3c2c1,-31.8% (inactive)
13,COc1ccc(C2c3c(oc4ccccc4c3=O)C(=O)N2Cc2ccc3c(c2)OCO3)cc1 (stereo unspecified),-4.99% (inactive)
14,O=C(C[C@H]1C(=O)N(c2ccc(F)c(F)c2)C[C@@H]1Cc1ccccc1)Nc1ccccc1,-93.1% (active)
15,Cc1ccccc1CSc1nc2c([nH]c3ccccc32)c(=O)n1C,34.5% (inactive)
16,CCn1c(CNC(=O)C23CC4CC(CC(C4)C2)C3)nnc1SCC(=O)Nc1ccc(OC)cc1,10% (inactive)
17,COc1ccc(OC)c(CCNc2nc3cnc(-c4cccc(Oc5ccccc5)c4)cc3n2C)c1,-30.5% (inactive)
18,CCCOc1ccc(N2C(=O)CC(N(CCc3ccc(S(N)(=O)=O)cc3)C(C)=O)C2=O)cc1 (stereo unspecified),29.6% (inactive)
19,c1ccc2c(CSCc3nc4ccccc4[nH]3)cccc2c1,-92.5% (active)
20,COc1cc(C=C(OC(C)=O)c2ccc3c(c2)OCO3)cc(OC)c1OC,62.8% (inactive)
21,CC[C@]1(O)CC2CN(CCc3c([nH]c4ccccc34)[C@@](C(=O)OC)(c3cc4c(cc3OC)N(C=O)[C@H]3[C@@](O)(C(=O)OC)[C@H](OC(C)=O)[C@]5(CC)C=CCN6CC[C@]43[C@@H]65)C2)C1 (stereo partly specified),-100% (active)
22,COC(=O)C1(C)CC1(c1ccccc1)c1ccccc1 (stereo unspecified),13.4% (inactive)

row,SMILES,"activity change, negative = inhibition"
1,CCc1ccc(CNC(=O)c2ccc(CS(=O)c3ccc(Br)cc3)o2)cc1 (stereo unspecified),10.6% (inactive)
2,O=C(/C=C/c1ccccc1)Oc1coc(CSc2ncccn2)cc1=O,9.32% (inactive)
3,CC(C)(C)c1ccc(C(CC(=O)O)NS(=O)(=O)Cc2ccccc2)cc1 (stereo unspecified),30.5% (inactive)
4,CC(=O)N1CCCc2ccc(NS(=O)(=O)c3ccc(F)cc3F)cc21,51.5% (inactive)
5,O=C(C[C@H]1CC[C@H]2[C@@H](COC[C@H](O)CN2C(=O)c2ccccn2)O1)N1CCN(c2ccccc2)CC1,-65.2% (active)
6,O=C(Cn1nc(Cc2cccnc2)c2ccccc2c1=O)NCC1CCCO1 (stereo unspecified),-1.61% (inactive)
7,O=C(c1[nH]ncc1-c1ccc(Cl)cc1)C1CO1 (stereo unspecified),-78.7% (active)
8,CCc1cccc(NC(=O)CSc2nccn2C)c1,73.7% (inactive)
9,COc1cc(NC(=O)c2noc3c2CSc2ccccc2-3)cc(OC)c1OC,40.1% (inactive)
10,COc1ccc(N2C(=O)CSC23C(=O)N(Cc2cccc(F)c2)c2ccccc23)cc1Cl (stereo unspecified),-38.5% (inactive)
11,CCCCCC(=O)N1C[C@H](O)[C@@H](n2cc(COC(=O)c3ccccc3)nn2)C[C@@H]1c1ccc(C)cc1,-7.72% (inactive)
12,CCOC(=O)c1ccc(-c2ccc(/C=C(\C#N)C(=O)Nc3ccc(OCC)cc3)o2)cc1,4.93% (inactive)
13,CCOc1ccccc1NC(=O)COc1ccc(S(=O)(=O)N2CCCC2)cc1,-21% (inactive)
14,CCOC(=O)c1ccc(NC(=O)CCS(=O)(=O)c2ccc(C)cc2)cc1,0% (inactive)
15,Cc1nc2sc3c(c2c(=O)n1NC(=O)CCl)CCCC3,-63.7% (active)
16,CCOc1ccc(NC(=O)c2c(NC(=O)Cc3ccccc3)sc3c2CCC(C)C3)cc1 (stereo unspecified),-34.6% (inactive)
17,C=CCSc1nnc2c(n1)-c1cccc3cccc-2c13,41.1% (inactive)
18,COc1ccc(CNC(=O)C(C)n2nc(C)c3c(C)n(-c4ccccc4)nc3c2=O)c(OC)c1 (stereo unspecified),-15.4% (inactive) and -69.2% (active)
19,COc1cccc(CNS(=O)(=O)c2ccc3c(c2)CC(C)N3C(=O)C2CCC2)c1 (stereo unspecified),-33.4% (inactive) and -60.7% (active)
20,Cc1cc(C)n(-c2nnc(N3CCN(c4ccccc4)CC3)nn2)n1,-11.6% (inactive)
